± gives the standard deviation of the averaged measurements. The full ranking holds about 25,000 sequences; the median of “ln(normalized median fluorescence intensity)” is about 8.6, and the highest 2% start at about 10. The sample holds the highest values, similar sequences and a random draw of the others, so the mix is not that of the screen.
The sequences below were run on PfAP2-EXP AP2 domain (GST-tagged) (assay: gcPBM binding intensity (ln(normalized median fluorescence intensity)); higher = stronger DNA binding).
Summary of the method: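 The highest Masliner-normalised natural-log median intensity across replicate spots of either probe orientation is reported as binding intensity. GST-tagged P. falciparum DNA-binding domains expressed in E. coli were applied for 1 h to an Agilent 4 × 180k array of primer-extended double-stranded 36-bp intergenic genomic probes plus negative controls, and bound protein was detected with Alexa488 anti-GST antibody and scanned at 488 nm.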

Sequence	gcPBM binding intensity (ln)
GTATATAAGTATATATGTACATATATTTTATATATA [XGTACX_site4745]	8.42 ± 0.23
TTTTATTATTCTTCTCTCTTATATATATATATATAT [CACACA_negctrl_site646]	10.2 ± 0.26
GTGCATATGTAGATATGTACATATTTATTTATTATT [XGTACX_site7343]	8.38 ± 0.16
CATACATACATACATACATGCATACATACATACATA [TGCATGCA_site218]	9.3 ± 0.26
AAAATTGTTATTTTATGTACTTATATTTATTTATTT [XGTACX_site3478]	8.53 ± 0.27
TAATGAAATATACAGAGTACATTCTGTATATAGGAT [XGTACX_site7691]	8.46 ± 0.3
TATATATCGCATAAAACACACAAAAAAAAAATTAAA [CACACA_site7767]	8.35 ± 0.59
ATAAATTTTTTTTTTTTTTTTTTTTTTTTTTTTTTT [CACACA_negctrl_site508]	9.19 ± 0.057
TATAAAAATAATATTACACACATGTAAAATGCCCGT [CACACA_site7522]	8.49 ± 0.31
TACATTTAAAAAAAAACACACATATATATATATATA [CACACA_site2535]	10.3 ± 0.33
TGCTACATTTTATGTACACACATATACAGATATATA [CACACA_site4646]	8.42 ± 0.26
ATTTATCTATAATATACACACATATAACAGACATAT [CACACA_site6469]	8.52 ± 0.33
TATAAACGTATAATATGTACACACACATATATACAA [XGTACX_site1686]	8.43 ± 0.32
ATATAACACAAGGGCACACATATACCTTTCCTTTTT [CACACA_site412]	8.77 ± 0.36
TCATAACAACTTTGTGTGCACATAAAACATGTATAT	8.94 ± 0.3
TATATATATATGTGTACACATGTCGCATTTTTTTAT [CACACA_site4648]	10 ± 0.26
TTTTCATTTTTCTTTACACACATATATATATATATA [CACACA_site2236]	10.2 ± 0.31
TATACATGTATATATTGTACATATGTTTTTTTTACA [XGTACX_site3300]	8.86 ± 0.57
ATATGTTATATAAATATATATATATATATATATATA [TGCATGCA_negctrl_site594]	10.1 ± 0.33
ATAAATAAAACAAAATGTACAAATATTCATATATTC [XGTACX_site1307]	8.49 ± 0.32
AAAAAAATATATATATATATATATATATATATATAT [TGCATGCA_negctrl_site7]	10.1 ± 0.26
TTGCATTGATCAAACATACACACATGGTTAATAAAA [CACACA_site2084]	8.64 ± 0.47
ATAAAAAAATATAAATGTACATATATATATATATAT [XGTACX_site5620]	10.2 ± 0.2
CTGTATTCATAATTCACACAAATGGTTTATATGAAT [CACACA_site4315]	8.5 ± 0.31
TCTATTAATGAATATACACACATTATATATATATAT [CACACA_site5410]	10 ± 0.49
ATATATATATATATATGTACTAAGAATTCTTTAAAA [XGTACX_site8476]	10.3 ± 0.16
TTTTTTATTTTAAAAACATGCATAAAATATAATAGT [TGCATGCA_site762]	8.94 ± 0.42
